One assay concerns the target ATP8A2. The assay is described as follows: pooled miR-30 sensor sort-seq; sequence = guide strand. To be noted: shRNA.
In turn, TTAAAGTTCATGATATTGCATG displayed a sensor-assay potency score (higher = more potent) of -0.75. On to TTGTATAAGATGATGAACGTCA, for which the sensor-assay potency score (higher = more potent) was 2.4e-06.

Regarding TTGAGTATACTTCACAACCTCA, the sensor-assay potency score (higher = more potent) was -0.741.

Sequence TTCCTGACTAACAGCTCCGTGT yielded a sensor-assay potency score (higher = more potent) of -0.616. TTCAACATAACACATTGCCTGA came in with a sensor-assay potency score (higher = more potent) of -0.505.

Another assay deals with ATP8B3. The description is as above. The following applies: shRNA.
TTGACTGAGAAACCGAAGCCGA gave a sensor-assay potency score (higher = more potent) of -0.857. As to TAATTTTTGTGTCAAAACCAGC, the sensor-assay potency score (higher = more potent) is -1.1. Regarding TTCTTTGACTGAGAAACCGAAG, the sensor-assay potency score (higher = more potent) is -1.15.

TTTGATGTTGCTCTTCTTGAGA gave a sensor-assay potency score (higher = more potent) of -0.55. Same read-out and setting: the value for TTGGTCAACAGCAACTTCTCAG was -0.358; that for TAGTACATCTGCACGTCCCAGT was 0.127. Same read-out and setting: the value for TAGAAGTTGTACTTGGCCGTGC was 1.18. TTGGTCTTGTATTTCTTCCTTT displayed a sensor-assay potency score (higher = more potent) of -0.502. Take TTTCTTGTCATTCCATTCCAGG: the sensor-assay potency score (higher = more potent) is -1.26. The same measure, in the same setting: the result for TTTTTGTGTCAAAACCAGCATA reads -0.74; that for TTCTCTGACAGCAGCTCGCAGG, -0.893. Same read-out and setting: the value for TAAATGACCAGTCCATAGCAGG was -1.07.

The next assay addresses AVPR1B. Described as above. To be noted: shRNA.
Take TTGGTGGAATCTTCATCAGGGG: the sensor-assay potency score (higher = more potent) is -0.225. Still for that read-out and setting: the result for TTGACTTTTAGGTTTTTACAGA reads -0.906. In turn, TTGGTGACTCTTCAGGCCTGGG returned a sensor-assay potency score (higher = more potent) of -0.954. Still for that read-out and setting: the value for AAACATGCTGAGCACCTGCAGG was -1.16; that for TGACAGACAGCCAGGTAGCGGT was -1.51. The sequence TTCACTGTTCGGATCTTGGCCC returned a sensor-assay potency score (higher = more potent) of 0.0628. Still for that read-out and setting: the result for TGTGTCTTGACTTTTAGGTTTT reads -1.08; that for TAGGTGGAGGCAAACATGCTGA, -0.677; that for AAGATAGCCAGGGTGGTCCAGG, -1.04. On the same count and under the same terms, the value for TAGGTTTTTACAGATCTCATGG was 0.26.

With TGGTGGAATCTTCATCAGGGGC, the sensor-assay potency score (higher = more potent) is -1.82. For TTTAGGTTTTTACAGATCTCAT, the sensor-assay potency score (higher = more potent) was -1.13. TTTACAGATCTCATGGCAGATG: the sensor-assay potency score (higher = more potent) is -1.02. On to ATCTGGACACTGAAGAAGGGAG, for which the sensor-assay potency score (higher = more potent) is -1.3. As to TTGGCCAGCTCCTCATCCCGGC, the sensor-assay potency score (higher = more potent) was -0.765. Still for that read-out and setting: the result for ATCTTCACTGTTCGGATCTTGG reads -1.06; that for TTCTTGTCCCACACGGACCACA, -1.03; that for TTTTTACAGATCTCATGGCAGA, -0.895. Same read-out and setting: the result for TTGAAGCCCATGTAGATCCAGG reads -0.752; that for TTAGGTTTTTACAGATCTCATG, -1.16. Still for that read-out and setting: the result for TCTGCCAGCTCCAAGTCCCTTG reads -1.14; that for TTTTAGGTTTTTACAGATCTCA, -0.253. In turn, ATCAGGGGCATTCTTGTCCCAC registered a sensor-assay potency score (higher = more potent) of -1.06.

These data come from the OligoGym collection.
Also: reference of the scale not given here.
